Most compounds without a hit are left out; they make up all but 3.2% or so of the library.
GoLoco inh red = blocks human Gai1 binding to RGS12 GoLoco peptide, red readout. Potency, µM (series often up to 61.6 µM), without a hit: at the highest dose activity, negative = inhibition, most hits filed as inhibitors. AID 880. Gai1:RGS12 GoLoco peptide FP, rhodamine, 10 min. P63096. 230,000 tested, 0.44% active; active means well fitted inhibition curve with a large enough effect, not every such curve was filed as active; inactive means no such curve, though single readings can be large or run the other way; further: nearly all actives have a fitted effect of over 30% in size
Tau fluor cs = counter-screen for tau fibril formation inhibitors. tau K18 P301L Alexa594 fluorescence, heparin fibrillization. Potency, µM (titrated, usually from 57.7 µM), without a hit: at the highest dose activity change, negative = decrease. 280,000 tested, 0.93% active. AID 1463; further: nearly all actives have a fitted effect of over 55% in size
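Human tau K18 P301L (15 uM unlabeled, 0.24 uM Alexa 594-labeled) in 100 mM sodium acetate pH 7 with 20 uM heparin, 6 hr at 37 C. ThT 30 uM added, 1 hr ambient; Alexa 594 FP and total fluorescence read at 555/632 nm.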
Tau ThT inhib = inhibitors of human tau fibril formation, thioflavin T binding; 270,000 tested, 2.1% active; AID 1460; Potency, µM (top dose mostly 57.4 µM), for the others: at the highest dose activity, negative = inhibition, usual class: inhibitors; recombinant tau K18 P301L, heparin-induced fibrillization, ThT fluorescence; P10636; further: nearly all actives have a fitted effect of over 55% in size
Target sequence (P10636 561-689 P618L limits assumed): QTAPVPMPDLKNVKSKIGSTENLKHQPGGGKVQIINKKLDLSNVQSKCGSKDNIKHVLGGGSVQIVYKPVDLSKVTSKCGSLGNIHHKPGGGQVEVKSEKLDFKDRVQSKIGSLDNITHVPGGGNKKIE
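K18 P301L tau (15 uM + 0.24 uM Alexa 594-tagged), heparin 20 uM, NaOAc pH 7, 6 h 37 C; ThT 30 uM, 1 h RT, ex 450/em 510 nm.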
Tau fibril FP = blocks human tau fibril formation measured by polarization; K18 P301L tau heparin fibrillization, Alexa594 FP, 6 h; Potency, µM (titrated, usually from 57.7 µM), inactives show at the highest dose activity, negative = inhibition, usual class: inhibitors; 280,000 tested, 0.39% active; further: nearly all actives have a fitted effect of over 55% in size
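Heparin (20 uM) drove fibril formation of recombinant tau K18 P301L, 15 uM unlabeled with 0.24 uM Alexa 594 label, for 6 hr at 37 C in 100 mM sodium acetate pH 7. Fluorescence polarization (555/632 nm) read 1 hr after 30 uM ThT.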
TR SRC2 fluor cs = alters Texas Red total fluorescence, flagging assay interference; TRb/SRC2 Texas Red total fluorescence interference; Potency, µM (top dose mostly 106 µM), without a hit: top-dose fluorescence change, negative = quenching; 280,000 tested, 0.29% active; active means well fitted curve in either direction with a large enough effect; inconclusive means small, poorly fitted or top-dose-only effect
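Human TRb ligand-binding domain at 0.6 uM with 20 nM Texas Red SRC2 peptide in Tris buffer containing 1 uM T3 and 5% DMSO, incubated with compound 5 h at ambient temperature. Total fluorescence (555/632 nm) calculated as parallel + 2 × perpendicular.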
TRb SRC2 PPI = disrupts binding of human TR beta to SRC2; P10828; TRbeta-SRC2 peptide binding, fluorescence polarization; receptor liganded with 1 µM T3; Potency, µM (doses to about 106 µM), for inactives: top-dose activity change, negative = inhibition, usual class: inhibitors; 280,000 tested, 0.065% active; AID 1469;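 further: plate controls were bound peptide for no effect and peptide without receptor for full effect; nearly all actives have a fitted effect of over 50% in size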
Target sequence (P10828 whole entry, looked up): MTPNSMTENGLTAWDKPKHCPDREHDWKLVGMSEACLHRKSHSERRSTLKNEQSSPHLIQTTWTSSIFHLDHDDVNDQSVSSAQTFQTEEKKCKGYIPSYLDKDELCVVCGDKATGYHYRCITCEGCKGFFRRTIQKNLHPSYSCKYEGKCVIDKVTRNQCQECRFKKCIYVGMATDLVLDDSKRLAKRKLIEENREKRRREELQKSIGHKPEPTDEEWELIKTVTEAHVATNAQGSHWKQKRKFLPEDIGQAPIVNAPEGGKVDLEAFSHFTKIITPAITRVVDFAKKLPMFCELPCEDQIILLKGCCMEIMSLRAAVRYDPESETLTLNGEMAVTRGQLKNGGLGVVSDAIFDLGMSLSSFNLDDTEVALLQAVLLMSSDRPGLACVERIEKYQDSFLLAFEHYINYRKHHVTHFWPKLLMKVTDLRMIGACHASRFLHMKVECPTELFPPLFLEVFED
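Human TRb ligand-binding domain (0.6 uM) is mixed with 20 nM Texas Red SRC2 peptide and 1 uM T3; after compound addition and 5 hr at ambient temperature, polarization is measured and normalized to unbound and bound controls.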
* = called active by the depositor; [ ] = dose if it differs, or a comment. Unless noted, the call rests on the fitted dose curve; in most records, active means well fitted curve in the direction sought with a large enough effect; inconclusive means small, poorly fitted or top-dose-only effect, or another doubt; inactive means no such curve, though single readings can be large; an effect the other way counts as inactive or inconclusive. Unless noted, on the % scale 0 is the no-effect control and ±100 the full control effect; potency means the concentration at half of the fitted maximal effect.

`Nc1nc2c(c(=O)[nH]1)N=C(CNc1ccc(C(=O)NC(CCC(=O)O)C(=O)O)cc1)CN2` (stereo unspecified) gave GoLoco inh red 0%, Tau fluor cs -8%, Tau ThT inhib -12%, Tau fibril FP -2%, TR SRC2 fluor cs -4% and TRb SRC2 PPI -2%.
CCOC(=O)c1ccc(NC(=O)CCCn2c(=O)c3cccn3c3ccccc32)cc1 was read as Tau fluor cs -10%, Tau ThT inhib inconclusive, Tau fibril FP -2%, TR SRC2 fluor cs -15% and TRb SRC2 PPI 0%.
For Cc1ccc(C)c(CSc2cn(CCNC(=O)c3cccs3)c3ccccc23)c1 the results were Tau fluor cs 8.9µM*[quencher], Tau ThT inhib inconclusive, Tau fibril FP -12%, TR SRC2 fluor cs 1% and TRb SRC2 PPI 4%.
For O=C1C(Cl)=C(NC2CCc3ccccc32)C(=O)c2ncccc21 (stereo unspecified) the results were GoLoco inh red -7%, Tau fluor cs inconclusive, Tau ThT inhib 13µM*, Tau fibril FP inconclusive, TR SRC2 fluor cs -13% and TRb SRC2 PPI inconclusive.
COCCNC(=O)CN(C(=O)CCC(=O)Nc1ccccn1)c1ccc(F)cc1 was read as GoLoco inh red 11%, Tau fluor cs 0%, Tau ThT inhib -3%, Tau fibril FP 5%, TR SRC2 fluor cs -1% and TRb SRC2 PPI -4%.
`Cc1nn(-c2ccccc2)c(N)c1N=Nc1ccc2ccccc2c1` gave GoLoco inh red 8%, Tau fluor cs 16µM*[quencher], Tau ThT inhib 5µM*, Tau fibril FP 1%, TR SRC2 fluor cs -2% and TRb SRC2 PPI 2%.
For O=C(/C=C/c1ccccc1Cl)c1ccc(O)cc1 the results were GoLoco inh red 1%, Tau fluor cs -18%, Tau ThT inhib inconclusive, Tau fibril FP -4%, TR SRC2 fluor cs -3% and TRb SRC2 PPI 2%.
Screening CSc1nc2ccc(NS(=O)(=O)c3c(Cl)cccc3Cl)cc2s1 returned GoLoco inh red 30%, Tau fluor cs 10µM*[quencher], Tau ThT inhib inconclusive, Tau fibril FP -3%, TR SRC2 fluor cs -2% and TRb SRC2 PPI -12%.
For O=C1/C(=C/c2ccc(O)c(O)c2)SC(=S)N1Nc1ccccc1 the results were GoLoco inh red 265%, Tau fluor cs 11µM*[quencher], Tau ThT inhib 5µM*, Tau fibril FP -5%, TR SRC2 fluor cs 10% and TRb SRC2 PPI 22%.
Nc1nc(-c2ccc(Br)cc2)cs1 was read as GoLoco inh red -18%, Tau fluor cs inconclusive, Tau ThT inhib inconclusive, Tau fibril FP 2%, TR SRC2 fluor cs 0% and TRb SRC2 PPI -11%.
CC1(C)SC2[C@@H](N=CN3CCCCCC3)C(=O)N2[C@H]1C(=O)O (stereo partly specified) was read as GoLoco inh red -15%, TR SRC2 fluor cs 0% and TRb SRC2 PPI -2%.
For N#C/C(=C\c1ccc(N2CCOCC2)o1)C(=O)NC1CCCCC1 the results were GoLoco inh red 5%, Tau fluor cs -20%, Tau ThT inhib inconclusive, Tau fibril FP 2%, TR SRC2 fluor cs 0% and TRb SRC2 PPI -1%.
Cc1cc2ccccc2n1CCNC(=O)c1ccc(S(=O)(=O)N2CCCCC2)cc1 was read as GoLoco inh red -31%, Tau fluor cs -21%, Tau ThT inhib -7%, Tau fibril FP 5%, TR SRC2 fluor cs 45µM*[fluorescent] and TRb SRC2 PPI -24%.
Screening CON(C)C(=O)c1nnc2c(n1)[nH]c1ccccc12 returned Tau fluor cs -2%[11.6 µM], Tau ThT inhib 0%[11.5 µM], Tau fibril FP 2%[11.6 µM], TR SRC2 fluor cs -1%[11.2 µM] and TRb SRC2 PPI -6%[11.2 µM].
`CN1C(=CC=C2C=C(I)C(=O)C(I)=C2)C(C)(C)c2ccccc21` gave GoLoco inh red inactive, Tau fluor cs 0.71µM*[fluorescent], Tau ThT inhib 2.2µM*, Tau fibril FP inconclusive, TR SRC2 fluor cs inconclusive and TRb SRC2 PPI inconclusive.
For COc1ccc(NC(=O)N2CCOc3ccc(Cl)cc32)cc1 the results were Tau fluor cs 8.9µM*[quencher], Tau ThT inhib -10%, Tau fibril FP 14%, TR SRC2 fluor cs inconclusive and TRb SRC2 PPI 1%.
Cc1ccc(-c2[nH]nc(N)c2N=Nc2cccc(Cl)c2C)cc1 was read as GoLoco inh red -9%, Tau fluor cs 6.3µM*[quencher], Tau ThT inhib 13µM*, Tau fibril FP inconclusive, TR SRC2 fluor cs -2% and TRb SRC2 PPI 3%.
Screening O=C(c1ccco1)[C@@H]1[C@@H]2C(=O)N(c3ccc(F)cc3)C(=O)[C@@H]2[C@H]2C=Cc3ccccc3N21 returned GoLoco inh red 11%, Tau fluor cs -25%, Tau ThT inhib 14µM*, Tau fibril FP inconclusive, TR SRC2 fluor cs 2% and TRb SRC2 PPI 13%.
Screening Brc1ccc(/C=N/Nc2ccccc2)cc1 returned GoLoco inh red -2%, Tau fluor cs 20µM*[quencher], Tau ThT inhib inconclusive, Tau fibril FP 11%, TR SRC2 fluor cs -2% and TRb SRC2 PPI -6%.
O=C(O)/C=C\C(=O)Nc1ccc2c(c1)C(=O)c1cc(F)ccc1-2 was read as GoLoco inh red 4%[14.2 µM].
Screening COC/C=C/C1=CC2=CC(=O)C(C)(OC(=O)c3cccs3)C(=O)C2=CO1 (stereo unspecified) returned GoLoco inh red 0%, Tau fluor cs -10%, Tau ThT inhib -13%, Tau fibril FP -2%, TR SRC2 fluor cs -2% and TRb SRC2 PPI 8%.
CSc1ccc(C(=O)C2CCCN(C(=O)c3ccsc3)C2)cc1 (stereo unspecified) was read as GoLoco inh red 12%, Tau fluor cs -9%, Tau ThT inhib -15%, Tau fibril FP 8%, TR SRC2 fluor cs -2% and TRb SRC2 PPI 3%.
CCn1c2ccccc2c2cc(NC(=O)COc3ccc(OC)cc3)ccc21 was read as GoLoco inh red -5%, Tau fluor cs inconclusive, Tau ThT inhib inconclusive, Tau fibril FP 7%, TR SRC2 fluor cs 2% and TRb SRC2 PPI 9%.
`O=C(CSc1nnc(CNc2ccccc2)o1)N1CCc2ccccc21` gave GoLoco inh red 7%, Tau fluor cs -6%, Tau ThT inhib -6%, Tau fibril FP 2%, TR SRC2 fluor cs 0% and TRb SRC2 PPI -8%.

Screens deposited in PubChem by National Center for Advancing Translational Sciences (NCATS).
